Compound activity (PubChem BioAssay)
This is a sample that favours compounds with a hit; in the whole collection about 10% have one here.
INS promoter inh: inhibitors of insulin promoter-driven GFP, primary screen, imaging, TRM-6 cells (human fetal islet line), eGFP reporter, cell count; reporter expression induced with tamoxifen; inhibition, % at 2 µM; 130,000 compounds, 0.9% hits; AID 1273, 2008;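 active = inhibition above the mean plus 3 SD, with well images judged a real hit on visual review, cut at about 60% in these data, passing the limit was not always enough; inconclusive = inhibition over the cutoff but images rejected on review; inactive = inhibition not above the cutoff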
Lmaj promast: Leishmania major promastigote growth inhibition, primary screen | inhibition, % at 10 µM | Leishmania major promastigotes, resazurin fluorescence viability | 200,000 compounds, 9% hits; in the data active = inhibition above about 50%;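 note: promastigotes grown with compound for 44 hours at 28 °C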
ROMK mod: ROMK potassium channel modulators, primary screen, cell-based, thallium flux, MLSMR library | B-score at 10 µM | AID 1918, 2009 | ATP-sensitive inward rectifier potassium channel 1 (Homo sapiens), P48048 | 130,000 compounds, 2% hits | Tet-inducible ROMK, thallium flux fluorescence; actives lie on both sides;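 active = signal ratio slope over the read window, or its plate-corrected B-score, at least 3 SD from the plate mean, either direction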;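 note: B-score of the F/F0 ratio slope over 7 to 12 s after thallium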
Target sequence (P48048 whole entry, looked up): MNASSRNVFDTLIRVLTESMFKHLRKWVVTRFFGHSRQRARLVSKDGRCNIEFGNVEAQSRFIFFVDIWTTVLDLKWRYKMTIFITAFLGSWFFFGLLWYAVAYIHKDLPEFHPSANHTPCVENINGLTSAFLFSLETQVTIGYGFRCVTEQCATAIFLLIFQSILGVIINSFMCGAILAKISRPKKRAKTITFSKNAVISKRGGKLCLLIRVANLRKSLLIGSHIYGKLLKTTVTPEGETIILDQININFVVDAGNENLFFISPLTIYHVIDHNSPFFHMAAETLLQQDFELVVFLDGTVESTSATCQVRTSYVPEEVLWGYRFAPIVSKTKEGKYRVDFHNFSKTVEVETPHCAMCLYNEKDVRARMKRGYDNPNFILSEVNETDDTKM
bCat KO growth: primary screen for growth suppressors in beta-catenin knockout HCT116 cells (colon tumor, human). HCT116 beta-catenin knockout viability, CellTiter-Glo, 60 h; active compounds read low. viability, % at 10 µM. 140,000 compounds, 1.5% hits. AID 818, 2007;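 active = viability at or under a set limit, the compound median less 4 SD, cut at about 6% in these data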;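 note: 0% = Hyamine 1622 control at 20 µM and 100% = untreated cell control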
HCT116 PTEN-null: growth suppression of PTEN-null HCT116, primary screen, cell-based, CellTiter-Glo; HCT116 PTEN-null viability, 60 h; active compounds read low; viability, % at 10 µM; 140,000 compounds, 1.2% hits;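 active = viability at or below a set limit, 4 SD under the median of all tested compounds, cut at about 3.7% in these data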;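 note: PTEN knockout HCT116 line with beta catenin targeted HCT116 as companion control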
p97 ATPase inh: inhibitors of human p97 ATPase, primary screen, biochemical; Transitional endoplasmic reticulum ATPase (Homo sapiens), P55072; recombinant p97 ATPase, Kinase-Glo ATP luminescence, 3 h; inhibition, % at 8 µM; 220,000 compounds, 0.42% hits; AID 1481, 2009; in the data active = inhibition above about 15%;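 note: 0% = DMSO vehicle and 100% = wells lacking enzyme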
The depositor's hits bear a star; ? = inconclusive; . = not tested or not shown.

SMILES | INS promoter inh | Lmaj promast | ROMK mod | bCat KO growth | HCT116 PTEN-null | p97 ATPase inh
CCN(c1ccc(C(O)(C(=O)OC)C(F)(F)F)cc1)S(=O)(=O)c1ccc(C)cc1 (stereo not given) | 20 | 89* | -1.5 | 98 | 108 | 0
Cc1nn(Cc2ccccc2)c(C)c1C=C1C(=O)NC(=S)NC1=O | -5 | 60* | -0.08 | 85 | 89 | 5
CNc1cc(Cl)c2nonc2c1[N+](=O)[O-] | . | 75* | -2.2 | . | . | -1
Clc1cccc(CN2CCCCC2c2cccnc2)c1 (stereo not given) | . | 90* | -0.56 | . | . | 2
C=CCN1C(=O)/C(=C/c2ccc3c(c2)CCCN3CCC)C(=O)NC1=S | -21 | 91* | -1.2 | 57 | 46 | 4
Cc1cc(C)cc(N2C(=O)NC(=O)/C(=C/c3cccn3-c3ccc(Cl)cc3)C2=O)c1 | 18 | 98* | 0.17 | 34 | 19 | 3
CCn1cc(CN2CCCC(C(=O)c3sccc3C)C2)cn1 (stereo not given) | . | 54* | . | . | . | 5
CCCCN1C(=O)NC(=O)C2(Cc3c(nc4ccccn4c3=O)N3CCc4ccccc4C32)C1=O (stereo not given) | . | 89* | -1.3 | 71 | 69 | -1
CCCCn1c(O)c(C(C)=NC(Cc2c[nH]c3ccccc23)C(=O)OC)c(=O)[nH]c1=O (stereo not given) | 25 | 99* | . | 82 | 100 | -2
CNC(C(=O)c1ccccc1)C(OC(C)C)c1ccc(Cl)cc1 (stereo not given) | -49 | 25 | . | 75 | 87 | -10
Cc1[nH]c2ccccc2c1C(=O)CN1CC=C(c2ccccc2)CC1 | 28 | 0 | -0.27 | 70 | 78 | 6
FC(F)(F)c1ccc(CN2CCNCC2)cc1 | . | 96* | -0.48 | . | . | 5
CCCC1COC(Cn2cncn2)(c2ccc(Cl)cc2Cl)O1 (stereo not given) | 19 | 92* | . | 70 | 67 | -4
O=C(Cc1ccccc1)N1CCN(CC2CC=CCC2)CC1 (stereo not given) | 6 | 81* | -0.64 | 92 | 89 | 0
O=C(O)CCn1cc(C=C2C(=O)NC(=O)NC2=O)c(-c2cc3ccccc3oc2=O)n1 | . | -5 | -0.23 | . | . | 6
O=C(Nc1ccc(F)cc1)OC1CN2CCC1CC2 (stereo not given) | . | . | . | . | . | 4
COc1ccccc1CCNCc1ccc(OC)c(OC)c1OC | 13 | 13 | -0.61 | . | . | 4
CC(C)(C)N1C(=O)NC(=O)/C(=C\c2ccc3c(c2)CCN3CCCCl)C1=O | . | . | 0.27 | . | . | -6
CCC(C)N1C(=O)/C(=C\c2cc3c4c(c2)CCCN4CCC3)C(=O)NC1=S (stereo not given) | 11 | 98* | -0.74 | 83 | 89 | 2
CC12CN3CC(C)(CN(C1)C31CCOCC1)C2=O | ? | -7 | 0.58 | 90 | 102 | 1
CNC(C(=O)c1ccccc1)C(OC)c1ccc(C)cc1 (stereo not given) | -17 | -7 | 0.06 | 92 | 93 | -1
O=c1c2ccccc2nc(CNCc2ccco2)n1-c1ccc(F)cc1 | . | -2 | -0.14 | 92 | 84 | 7
CN1CCN(C(=O)Cc2ccccc2)CC1 | . | . | . | . | . | 3
Cc1ncc(CN2CCCC(C(=O)c3sccc3C)C2)s1 (stereo not given) | . | 52* | 0.076 | . | . | 3
CCOP(=O)(OCC)C(Cc1ccccc1)NC(C)=O (stereo not given) | . | . | . | . | . | 8
SMILES | INS promoter inh | Lmaj promast | ROMK mod | bCat KO growth | HCT116 PTEN-null | p97 ATPase inh
CC(C)NCC(O)c1ccc(C2CCCC2)cc1 (stereo not given) | -37 | 92* | -1.6 | 74 | 91 | 2
O=P(O)(O)Cc1c(Cl)cccc1Cl | -33 | 5 | 0.45 | 93 | 96 | 7
O=C(Cc1ccccc1)N1CCN(CC2CC3C=CC2C3)CC1 (stereo not given) | 36 | 67* | . | 88 | 97 | -5
CCCCN1C(=O)NC(=O)C2(Cc3c(nc4c(C)cccn4c3=O)N3CCc4ccccc4C32)C1=O (stereo not given) | -8 | 96* | . | 66 | 64 | 1
N#Cc1ccccc1Cn1cc(C(=O)c2ccccc2F)c2ccccc21 | . | 49 | 0.79 | 83 | 89 | 8
Nc1ccccc1C(=O)OC1CSC1 | 16 | -4 | 1.1 | 101 | 88 | -1
